Test results taken from the supplement of paper PMC12632987.
Whole data set: some 4,500 sequences, median “median log2 fold change of GCK-ALFA target abundance (FLAG IP / Myc IP barcode read proportion)” near 0.078, cut for the lowest 2% near -0.6. The sample as a whole holds a higher share of the lowest values than the screen did.

B1: GBRAP_160_4742 (protein)
chain: KEELEKLKKEIEEIFKEGIELLKESEKEEALTIVRGIMGDVIMEVMSSEAASDELEEKIAEIADKAIEEVEKNKDAPIEKVIEIVEKAREEILKLIEEEI
B2: GBRAP_160_4574 (protein)
chain: SEEMKKLKEEIKEITEEAKEFIEGQSREEQIAIVKVAMGDILLLLDENPLVSDETEDKAAAIGDALIAYIEAHPDLTAEEIKELLEKATEEIIKLIEKEE
B3: GBRAP_128_3555 (protein)
chain: STEEVVEEAEELLEKIKESDEEEAREYARELVRLLASVDEESREAIVKVILERLPELTVEQLEILADVFREERPKVDPDVANALAEIEVEALNVALEKEE
B4: GBRAP_137_3630 (protein)
chain: ATVEIEVEEYEDVVEITVTLKDAAKAEAVKELVLDVAHEHGALAVSVEVEEDGTLVVTVWVPREKAEAFLEALVRRLQTELGLRVRVRNLDTGEEEEFEP
B5: GBRAP_128_3422 (protein)
chain: SRAAAVARARALLEAMKTADDATAAALADELAALFASADLETAEAIAEVIRAEIPKLTAKQLDILADAFRAALPKLTPEKANIAADVIVDLLNEREELEE
B6: GBRAP_128_3379 (protein)
chain: MDEEKLERVRELVRRAIESDVEETRELTREVVRLMGTLSPEEREAAAEIVIEALPEFSREKLDAIADTIRELRPELDPLGQELAAEVEVAALNRAEELEE
B7: GBRAP_52_6373 (protein)
chain: MEERARELARRILELAEAGDEEGLREEVRRIVEEESDELIAAVLRELRDMILTEPGLDPEALLTAAATLASEVLEAEKGTPETWAALTELLAAALALEQA
B8: GBRAP_52_5974 (protein)
chain: MEEEMRKLAKEIVALILAGDEAGARALLEEIAATKTEEEITLLFKELAKLAKTATPEERDAIVEAALLAEDIALAAGFDEAVMDSNLADVVKAAVDAEKA
B9: GBRAP_184_5132 (protein)
chain: TLLERAVEAKTAEELIAKARAVVEEAAAAGARLVLSVFAEDLSVEDNIAVIRELGELKAAHPQIEAIIVDLPEVSEEDLDKLIEAADAAGVKLVAAIPDE
B10: GBRAP_52_6073 (protein)
chain: MEEKIEKLAEEITEAIKAGDDEKALELLEKAVKELSEEEIKKLLVLTAKKVAKLNEEEHERFVDILDEFEDILIENGISEEDALLIVGDALAALAKEVAK
B11: GBRAP_52_6102 (protein)
chain: MREELRKKVREILELVREGKLEEARKKIKELVESLNDEEIRLVADEIAELAREAAPEDLDAVWTLAEMFAEELEKAGKPEVLVDYLLASTAAALYEREQA
B12: GBRAP_195_5410 (protein)
chain: MKVVGRVLRIEESDTPEDILAKIEAIVAEVKEESNGDLVLVVARHPSVPEETVRAAVAEAAERYPEIKITVEIFDDISLPLETLEAFARMEVANEEEERE
B13: GBRAP_160_3988 (protein)
chain: EEEKKKLLKEIEEIFKETYELASGEDPENRLTVVRVHMGEILLLAEESGILSEESIEKIDEILDELVEKVAANPDMTDEELKALLEEALKKIKEIIEAEK
B14: GBRAP_137_3679 (protein)
chain: MKVKITIEEHEDVVEITVTIEDKETGEELAEKIEDIAVEVGALAISVEKNEDGTYEVTIYVPKEKLEELLKKILELLKDADEVEIIRIVDGKETVEVIKN
B15: GBRAP_73_6498 (protein)
chain: LTDTGLTDEEIADIVDHENDIFNGGEEAYEAAVARIRAALPELSPERQELLRRILEAAERAKKKDKLLAYELVALALAVVEGLDLEKARRALEALEKRLE
B16: GBRAP_52_6205 (protein)
chain: MHERMRAHARELVALVKAGDLDAARAYARELARTLNEEELELLGEELVELAKTAAPEDLDAIFKAAEILSDVLEEEGFDEALADGLLNRVAAALYERELK
B17: GBRAP_160_4347 (protein)
chain: MEAAEKLIKELKEATERVIAEVDKLSVEQVAVVAAGEFGAVAMEAAEDERYSDEMVDVIIDAQDKILAFLDENKDASPEEIKEGIKKITEEAIKKIKEIA
B18: GBRAP_160_4081 (protein)
chain: SAAHEKLIKEVTEIFDEALKMMEGVTPAEAVAIALVALGEVALLIEEEEELSEEDKDKLLALVDAAEAEVRAAADATVAELKALLERHRDEIVAAIKALD
B19: GBRAP_35_5623 (protein)
chain: NTDKEIAEAVVAVLEDTLLAKDTVPADTFIDTAIKVARLGIEVAKELKEYKENAKKILEAVEKLLKAAKERAKETGAPEEKLKEIEKLLKEVEELKKKLE
B20: GBRAP_11_2643 (protein)
chain: KKEKLKKAAELAKKAIEALKKLLEEGVDNEELRKKIEELLEELSKLVKEYADESLKKLVEIAKELWKKSLEDPENAEEYVKNLLAALRVLSAELEEEIEE
B21: GBRAP_160_4726 (protein)
chain: SERIREFVERFEERFLETIEATEDESKEEQAAMFRGTAGEILMEALEEPFLSDEMEDVVAEELDALVAELEANWDASKEEKKAIVREHMERLRERLLALA
B22: GBRAP_160_4491 (protein)
chain: SAKVEEAKKEVKAIVDDAVDAIAEAPADQRAAIARAYAGDIVQTLLELGVVTDEQAETVLDTAEAGLAAVVAASAAGAAAAAAAAAALVATLNDMIKKFS
B23: GBRAP_14_3817 (protein)
chain: MEELKKKIKEILDDLYEELVEDIGLDEEKVKKLIDKALEEIFKALDDPEGSEEKIKEIMEKLKKEIEKLAAELGADEAAAARALVTDAEYEIDEAIEEAK
B24: GBRAP_160_4228 (protein)
chain: METVEKIVEIFRETFLEALELIEGESEEERRVILDVAVGEIILEVEEIEEATDEMVEIVDERAEKLAERLLAARDASREERRALVEEEAKKLREELEKLA
B25: GBRAP_52_6106 (protein)
chain: ARARVRALVEEALALVRAGREEEARALLEAFARTANEEELELFAEALAELAREAAPEDLDAVWRLAEMAAEALEAAGWPDVLVDDLLARVAAALYERELK
B26: GBRAP_160_4092 (protein)
chain: SEEIEKLIEEIDELRDETKEMIKGESREERATIIRGFGGEVIMLLFESGIVSEEVEDLADELFDELVATVEANPELTEEEIFALIDETVDEIKEAIKEDH
B27: GBRAP_80_6797 (protein)
chain: AAAALAAALAALAEVDAELAARVAAIVATARALGVSDADLADFVAAVLELAKADKEEAAALVDETEALLAEEAARGDTANATAVIRVHAGDALLAVEELE
B28: GBRAP_160_3998 (protein)
chain: SEKLAALKAEIAAILAETLELARGEDAAERLAVVRVMGGQILLTLEESGIVSDEALAAVDAILDATAAEVAANPDLTDAELAALLDATLARINAVLEEHS
B29: GBRAP_11_2747 (protein)
chain: KKEKLKEIAKAAEKLAKLLEELIKEGVDNEELLKEAEKALKELKKLVEEYGDESLKKLVEIIEEEFKKAKEDPENALKYLQNALAAARVLAGQVLLDIEE

Target: GABARAP, O95166
Sequence (O95166 whole entry, the tested form may be a part): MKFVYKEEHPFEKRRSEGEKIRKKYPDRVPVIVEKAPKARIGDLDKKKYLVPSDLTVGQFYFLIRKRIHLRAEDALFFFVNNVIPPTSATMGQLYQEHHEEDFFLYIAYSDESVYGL
Assay: median log2 fold change of GCK-ALFA target abundance (FLAG IP / Myc IP barcode read proportion) (log2 ratio); each designed protein is fused to an ALFA-tag nanobody in HEK293 cells to bring the named protein to FLAG-tagged glucokinase (GCK); Myc marks an untargeted standard; higher = target protein stabilised (more abundant)
Settings: target protein: 3xFLAG-MCP-GCK-ALFA reporter; HEK293 landing pad (RPLP)
In short: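 Binders fused to an ALFA nanobody were recombined as a library into HEK293 landing-pad cells, which were induced with 2 μg mL^−1 doxycycline and then transfected to express a FLAG-tagged target and a Myc-tagged standard. After 48 h, circular RNA barcodes recovered by anti-FLAG and anti-Myc immunoprecipitation of lysates were reverse transcribed, amplified and sequenced. Each binder's target abundance is the median log2 ratio of FLAG to Myc barcode read proportions, from barcodes present at ≥10^−7 in both replicates, binders carrying ≥3 barcodes per replicate, a 10^−6 pseudocount and pooled replicates.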

| Binder | median log2 fold change |
| --- | --- |
| B1 | 0.15 |
| B2 | -0.302 |
| B3 | -0.0585 |
| B4 | -0.302 |
| B5 | -0.139 |
| B6 | 0.284 |
| B7 | -0.998 |
| B8 | -0.0573 |
| B9 | 0.00161 |
| B10 | -0.605 |
| B11 | 0.197 |
| B12 | 0.261 |
| B13 | -0.199 |
| B14 | -0.124 |
| B15 | -0.718 |
| B16 | -0.122 |
| B17 | 0.152 |
| B18 | 0.134 |
| B19 | -0.669 |
| B20 | 0.271 |
| B21 | 0.0951 |
| B22 | -1.1 |
| B23 | -0.057 |
| B24 | -0.393 |
| B25 | -0.266 |
| B26 | -0.649 |
| B27 | -0.147 |
| B28 | -0.533 |
| B29 | -0.119 |
